An excerpt weighted towards active compounds, which were near 2.4% of everything screened.
ANO1 block: blocks the mouse calcium-activated chloride channel TMEM16A; hit rate 1.2% among 310,000; HEK293 TMEM16A/YFP iodide influx fluorescence, ionomycin; normalized B-score (activity score, 25-100; higher = stronger inhibition) at 10 µM; Q8BHY3;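 active means ratio plate-corrected score three or more library SD toward inhibition, starting fluorescence score within five deviations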;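 further: score derived from kinetic fluorescence span divided by baseline fluorescence per well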
NOD2-RIPK2 inh: blocks binding of human NOD2 to RIPK2. CHO BLA complementation NOD2-RIPK2, CCF4 ratio. inhibition, % at 4.98 µM. hit rate 0.38% among 360,000; in the data active means inhibition above about 21%;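 further: 0% = vehicle only and 100% = reference blocker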
HTR2A ag: agonists of mouse serotonin 5-HT2A receptor (HTR2A) | CHO-K1 mHTR2A beta-arrestin complementation, luminescence; percent of 30 µM serotonin response | activation, % at 7.6 µM | hit rate 0.66% among 360,000 | P35363;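 active means activation above a run cutoff, the mean activation of all tested compounds plus 3 SD, cut at about 14% in these data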;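 further: 0% = plate median of compound wells and 100% = 30 µM serotonin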
TLR9-MyD88 block: inhibitors of human TLR9-MyD88 binding | Q9NR96+Q99836 | CHO BLA complementation TLR9-MyD88, CCF4 FRET ratio | inhibition, % at 4.98 µM | hit rate 0.21% among 340,000 | AID 504734;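 active means inhibition above the mean over all tested compounds plus 3 SD, cut at about 21% in these data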;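 further: 0% = DMSO only wells and 100% = clavulanate BLA inhibitor control wells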
TLR4-MyD88 BLA: TLR4-MyD88 interaction inhibition in cells. O00206+Q99836. HeLa CL3-4 TLR4/MyD88 BLA complementation, FRET ratio. inhibition, % at 8.4 µM. hit rate 0.18% among 200,000. AID 861; in the data active means inhibition above about 25%;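 further: 0% = vehicle and 100% = reference inhibitor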
Target sequence (O00206 whole entry, looked up): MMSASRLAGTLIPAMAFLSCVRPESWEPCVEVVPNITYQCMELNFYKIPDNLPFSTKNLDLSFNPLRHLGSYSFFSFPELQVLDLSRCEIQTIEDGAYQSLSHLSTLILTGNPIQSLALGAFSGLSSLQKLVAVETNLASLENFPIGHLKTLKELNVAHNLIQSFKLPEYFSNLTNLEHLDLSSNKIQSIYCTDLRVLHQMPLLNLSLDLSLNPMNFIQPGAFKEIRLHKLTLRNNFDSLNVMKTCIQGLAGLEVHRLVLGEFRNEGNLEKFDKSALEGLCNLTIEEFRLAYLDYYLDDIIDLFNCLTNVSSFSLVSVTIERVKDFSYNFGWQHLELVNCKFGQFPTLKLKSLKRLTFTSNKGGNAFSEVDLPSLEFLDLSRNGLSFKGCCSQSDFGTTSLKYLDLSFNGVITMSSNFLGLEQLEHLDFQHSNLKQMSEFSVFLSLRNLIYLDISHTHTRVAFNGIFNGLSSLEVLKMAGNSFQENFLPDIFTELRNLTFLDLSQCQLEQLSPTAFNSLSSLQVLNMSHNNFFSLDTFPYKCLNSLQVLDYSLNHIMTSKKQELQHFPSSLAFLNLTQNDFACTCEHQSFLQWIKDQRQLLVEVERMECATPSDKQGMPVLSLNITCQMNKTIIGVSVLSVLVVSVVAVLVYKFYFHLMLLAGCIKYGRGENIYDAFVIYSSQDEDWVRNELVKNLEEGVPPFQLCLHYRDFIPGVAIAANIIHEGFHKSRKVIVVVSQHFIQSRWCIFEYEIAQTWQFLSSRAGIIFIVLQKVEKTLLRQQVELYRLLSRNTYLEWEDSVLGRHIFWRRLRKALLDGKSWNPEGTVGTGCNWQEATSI
Target sequence (Q99836 whole entry, looked up): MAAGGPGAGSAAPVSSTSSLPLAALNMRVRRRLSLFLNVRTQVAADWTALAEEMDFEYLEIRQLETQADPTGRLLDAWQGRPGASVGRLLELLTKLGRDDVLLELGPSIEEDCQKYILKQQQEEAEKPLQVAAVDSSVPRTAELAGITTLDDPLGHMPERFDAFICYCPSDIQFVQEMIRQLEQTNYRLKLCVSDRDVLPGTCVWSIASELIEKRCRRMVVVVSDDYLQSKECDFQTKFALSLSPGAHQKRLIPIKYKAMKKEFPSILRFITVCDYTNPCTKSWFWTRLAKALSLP
ANO1 activ: mouse TMEM16A channel activation, primary screen; Q8BHY3; HEK293 TMEM16A/YFP-H148Q/I152L, iodide quench fluorescence; active compounds read low; B-score at 10 µM; hit rate 0.3% among 340,000;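 active means fluorescence-ratio B-score plate-corrected deviation score at least 3 library SD below zero, with starting fluorescence score within 5 deviations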;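 further: channel opened by trigger with iodide after compound preincubation; score built on the fluorescence ratio of max minus min over baseline; more negative score means more quench and so TMEM16A activation or potentiation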
NOD2 RIPK2 conf: NOD2-RIPK2 interaction inhibition confirmed. inhibition, % at 4.98 µM. shares compounds with NOD2-RIPK2 inh. hit rate 70% among 1,200. CHO cells, NOD2-RIPK2 BLA complementation, CCF4 FRET;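 active means mean inhibition across replicates above a set limit taken from the earlier primary screen, cut at about 21% in these data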;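 further: 0% = DMSO-only wells and the high end = clavulanate BLA-blocked wells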
NOD2 BLA counter: hits BLA reporter in NOD2-RIPK2 inhibitor counterscreen | shares compounds with NOD2-RIPK2 inh | CHO BLA reporter, CCF4 FRET ratio | inhibition, % at 4.98 µM | hit rate 57% among 1,200 | AID 624371;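 active means mean inhibition above the low-control mean inhibition plus three low-control SD, cut at about 11% in these data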;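 further: 0% = DMSO only wells and 100% = clavulanate high control wells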
* hit, by the source's call; i = inactive; . = no result shown; ! = not confirmed by another sample.

SMILES | ANO1 block | NOD2-RIPK2 inh | HTR2A ag | TLR9-MyD88 block | TLR4-MyD88 BLA | ANO1 activ | NOD2 RIPK2 conf | NOD2 BLA counter
O=C(CNc1ccccc1)N/N=C/c1ccc2c(c1)OCCO2 | i | 4 | 2 | 5 | -5 | i | . | .
O=C1Nc2ccccc2C1(O)Cc1ccccn1 (configuration not stated) | i | 24* | -2 | 4 | . | i | 0 | -3
CC(=O)Nc1ccc2c(c1)C(=O)N(c1cccc(C)c1)C2=O | i | -5 | -1 | 7 | . | i | . | .
Cn1nc(C(F)(F)F)c(/C=N/OC(=O)c2ccccc2)c1Cl | i | -4 | -2 | 13 | -2 | i | . | .
Cc1cc2oc(C(=O)Nc3c(C)n(C)n(-c4ccccc4)c3=O)c(C)c2cc1C | i | 1 | 1 | -6 | 8 | i | . | .
COC(=O)c1cccc(-n2sc3ccccc3c2=O)c1 | . | 40* | 10 | 12 | . | i | 36* | 13*
O=C(Nc1ccc(N2CCOCC2)cc1)c1ccncc1 | i | -10 | 2 | -4 | -7 | i | . | .
COc1ccc(C2CC(c3c(O)cc(C)oc3=O)=NCCS2)c(OC)c1 (configuration not stated) | i | 23* | -3 | 16 | 10 | i | 15 | 4
O=C1/C(=C/c2ccccc2)CN(C(=O)CCN2CCOCC2)C/C1=C\c1ccccc1 | . | 27* | 2 | 7 | . | i | 31* | 2
CCCCCNC(=O)C(c1ccc(OC)cc1)n1c(=O)c(-c2cc3ccccc3[nH]2)nc2ccccc21 (configuration not stated) | . | 44* | 0 | . | . | . | 39* | 62*
CC(C)(C)NC(=O)C(c1cccc2ccccc12)n1c(=O)c(-c2cc3ccccc3[nH]2)nc2ccccc21 (configuration not stated) | . | 40* | -3 | . | . | . | 34* | 62*
CC(NC(=O)c1cc(F)c(F)cc1Cl)C1CC2CCC1C2 (configuration not stated) | i | -9 | 0 | -9 | . | i | . | .
Cc1cc(F)ccc1S(=O)(=O)Nc1nc2ccccc2nc1Cl | i | 0 | 7 | 3 | . | i | . | .
S=c1[nH]nc(-c2ccncc2)n1Cc1ccccc1 | i | 3 | 2 | 10 | -10 | i | . | .
O=C(CSCC(=O)NCc1ccco1)NCc1ccco1 | i | -6 | -3 | 13 | 3 | i | . | .
CC(/C=C/c1ccc(N(C)C)cc1)=N/N=C1/NC(=O)CC(C(=O)Nc2ccc(Cl)cc2)S1 (configuration not stated) | i | 24* | 5 | 14 | 7 | i | 19 | 32*
COc1cc(/C=N/NC(=Nc2ccc(C)cc2)c2nc3ccccc3s2)ccc1O | i | -6 | -1 | -3 | 0 | i | . | .
O=C1C(F)=CC(COC(c2ccccc2)(c2ccccc2)c2ccccc2)OC1n1cc(F)c(=O)[nH]c1=O (configuration not stated) | . | 30* | -7 | -3 | . | -13* | 58* | 24*
CC1CCN(c2c(NCC3CCC(C(=O)NC4CCCCCC4)CC3)c(=O)c2=O)CC1 (configuration not stated) | i | -9 | 13 | -3 | . | i | . | .
O=C(O)c1cc(-c2cccs2)nn1-c1ccccc1 | i | 9 | 4 | 5 | -7 | i | . | .
CCCCNc1c(-c2ccc(OC)c(SC3CCCCC3)c2)nc2ccc(C)cn12 | . | 53*! | 11 | -7 | . | i | 20 | 10
N#Cc1c2ccc(O)cc2n2ccccc12 | i | 22* | 1 | 13 | 4 | i | 21* | 26*
Cc1cccc(C)c1NC(=O)C(c1ccc(C(F)(F)F)cc1)n1c(=O)c(-c2cc3ccccc3[nH]2)nc2ccccc21 (configuration not stated) | . | 47* | 2 | . | . | . | 45* | 69*
CCC(C)C(=O)Nc1nnc(SCC(=O)Nc2ccc(F)cc2)s1 (configuration not stated) | i | 4 | -2 | 13 | 9 | i | . | .
O=c1oc2ccccc2cc1-c1nc(-c2cccs2)cs1 | i | 32* | -4 | 20 | 17 | i | 43* | 51*
SMILES | ANO1 block | NOD2-RIPK2 inh | HTR2A ag | TLR9-MyD88 block | TLR4-MyD88 BLA | ANO1 activ | NOD2 RIPK2 conf | NOD2 BLA counter
Fc1ccc2[nH]c3c(N4CCN(C5CCCCC5)CC4)ncnc3c2c1 | i | . | . | . | 10 | . | . | .
Cc1c(NC(=S)NC(NC(=O)C(C)(C)C)C(Cl)(Cl)Cl)c(=O)n(-c2ccccc2)n1C (configuration not stated) | i | 25* | -1 | -1 | -18 | i | 1 | -1
COc1ccc(-c2cc(-c3cccs3)nc3sc(C#N)c(N)c23)cc1 | i | 45* | 7 | 13 | 17 | i | 51* | 69*
COc1ccc2c(c1)C(C)=CC(C)(C)N2S(=O)(=O)c1ccc(NC(C)=O)cc1 | i | 26* | 4 | -6 | . | i | 14 | -4
CCCCCCCCCc1nc2sc3c(c2c(=O)n1NC(=O)c1ccc([N+](=O)[O-])cc1)CC(C)(C)OC3 | i | 32* | -4 | -4 | -19 | i | -1 | 1
Cc1ccc(N2CC(C(=O)N3CCC4(CC3)CC(=O)c3ccccc3O4)CC2=O)cc1 (configuration not stated) | i | 2 | -2 | -7 | . | i | . | .
CN1c2ccccc2C(O)=C(C(=S)Nc2ccccc2)S1(=O)=O | i | 3 | -1 | 2 | -7 | i | . | .
CN(CC(=O)Nc1cccc(F)c1)C(=O)Cn1cnc2c1c(=O)n(C)c(=O)n2C | i | -6 | -4 | -2 | . | i | . | .
O=C(CN1C(=O)NC2(CCCC2)C1=O)NCc1ccc(F)cc1 | . | 0 | 2 | 1 | . | i | . | .
O=C(CSc1ccccn1)Nc1nonc1[N+](=O)[O-] | i | 31* | -2 | 15 | . | i | 13 | 5
CC1CCCCC1NC(=O)/C(C#N)=C/c1ccc(OCC(N)=O)cc1 (configuration not stated) | i | -9 | -1 | -8 | 4 | i | . | .
OCCCC1CCCN(Cc2cn[nH]c2-c2ccc(F)cc2F)C1 (configuration not stated) | i | 22* | -7 | -1 | -12 | i | 2 | -4
CNC(=O)C1(C)Cc2c(-c3ccc(NC(C)=O)cc3)ccnc2O1 (configuration not stated) | . | 4 | 2 | . | . | . | . | .
COC(=O)c1ccc(NC(=O)c2ccccc2NS(C)(=O)=O)cc1 | i | -7 | 3 | -8 | 0 | i | . | .
C(=C\c1ccccc1)/CSc1nnc(-c2ccccn2)n1Cc1ccco1 | i | 13 | -3 | -12 | -10 | i | . | .
COc1ccccc1NS(=O)(=O)c1c(C)[nH]c(C)c1C(=O)N1CCCC1 | i | 36* | 14 | -9 | . | i | -5 | -7
N#CC(=C1C=CC(=NO)C(Cl)=C1)c1ccc(Cl)cc1 | . | 42* | 7 | 8 | . | i | 26* | 23*
CCOC(=O)c1c(NC(=O)COC)sc(C)c1C | i | 3 | 1 | -3 | -3 | i | . | .
CN(C)c1ccc(/C=C/c2cccc[n+]2[O-])cc1 | i | 26* | -3 | . | . | i | -24 | 8
